HCV inhibitor = HCV inhibition | AID 651820 | 340,000 tested, 3.4% active | Potency, µM (doses to about 41.8 µM), for the others: at the highest dose activity change, negative = inhibition, hits mostly inhibitors | Huh7.5.1 HCVcc-Cre infection, luciferase reporter, 44 h; note: potency is the fitted concentration of half-maximal effect; % is set by controls: 0 for no effect and ±100 for the full control effect
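1,000 cells/well; 4 h culture; + compound; + HCVcc-Cre (~0.5 moi); 44 h; luciferase substrate, RT 15 min; read 15 sec.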
Sm TGR block = inhibitors of Schistosoma mansoni thioredoxin glutathione reductase; Q962Y6; purified TGR, DTNB reduction, TNB absorbance 405 nm; Potency, µM (titrated, usually from 114 µM), for the others: at the top dose activity change, negative = inhibition, hits mostly inhibitors; 360,000 tested, 3% active; AID 485364; note: potency is the fitted concentration of half-maximal effect; % is set by controls: 0 for no effect and ±100 for the full control effect; nearly all actives have a fitted effect of over 60% in size
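First, TGR (20 nM dispensed) and NADPH were mixed with compound. Second, a 15 min room-temperature incubation followed. Third, further NADPH and then DTNB were added to start the reaction. Finally, TNB absorbance was monitored kinetically.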
Pf growth 96h = inhibits malaria parasite growth, 96 h | Potency, µM (series often up to 28.7 µM), for inactives: at the top dose activity change, negative = inhibition, most hits filed as inhibitors | P. falciparum luciferase reporter growth, 96 h | 320,000 tested, 6.9% active; note: potency is the fitted concentration of half-maximal effect; % is set by controls: 0 for no effect and ±100 for the full control effect
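Cell-based qHTS: luciferase-tagged P. falciparum in erythrocytes (2% hematocrit, 0.05% parasitemia final) incubated with compounds for 96 hours, 37 C, 5% CO2; luciferase detection reagent then added and luminescence measured.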
HCMV inh = inhibitors of human cytomegalovirus; AID 1259415; HFF cells, HCMV-luciferase reporter, 72 h; active compounds read low; activity change, negative = inhibition, % at 57.5 µM; 410,000 tested, 4.5% active; in the data active = activity change below about -60%; inconclusive = no clear call, values can overlap the other calls; inactive = above about -39%; note: % is set by controls: 0 for no effect and ±100 for the full control effect
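Cell-based, HFFs, 1000 cells/well, 16 h 37C; cpds in DMSO + HCMV-luc, MOI 1 PFU/cell; 72 h 37C; OneGlo luminescence after 5 min RT; norm. to buffer vs Salinomycin 10uM.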
Pf growth 48h = P. falciparum growth inhibition at 48 hours (one generation). Potency, µM (titrated, usually from 28.7 µM), for the others: top-dose activity change, negative = inhibition, hits mostly inhibitors. 310,000 tested, 5.9% active. P. falciparum luciferase growth in erythrocytes, 48 h; note: potency is the fitted concentration of half-maximal effect; % is set by controls: 0 for no effect and ±100 for the full control effect
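Firefly luciferase activity from engineered P. falciparum reports growth; inhibitors lower the luminescent signal. Cultures contained 2% hematocrit erythrocytes at 0.1% final parasitemia.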
SARS PLP yeast = SARS-CoV PLP inhibition in yeast; S. cerevisiae expressing SARS-CoV PLpro, growth rescue; 330,000 tested, 0.19% active; Potency, µM (series often up to 32.9 µM), for the others: at the top dose activity, positive = growth rescue, actives largely listed as activators; AID 485353; calls by dose curve; note: potency is the fitted concentration of half-maximal effect; 0% is about no effect; nearly all actives have a fitted effect of over 55% in size
Numbers without * were called inactive; i = inactive; u = inconclusive; x = no result given; [ ] = another dose, or the depositor's remark. Most compounds without a hit are left out; they make up all but 15% or so of the library. Unless noted, calls come from the whole dose curve; as a rule, active = well fitted curve in the direction sought with a large enough effect; inconclusive = small, poorly fitted or top-dose-only effect, or another doubt; inactive = no such curve, though single readings can be large; an effect the other way counts as inactive or inconclusive.

SMILES	HCV inhibitor	Sm TGR block	Pf growth 96h	HCMV inh	Pf growth 48h	SARS PLP yeast
CC1(Cc2ccc(F)c(Cl)c2)C(=O)Nc2c(Cl)cccc21 (stereo not given)	x	x	x	-13	x	x
CC1CCCN(C(=O)c2ccc(S(=O)(=O)N3CCC(c4nc5ccccc5s4)CC3)cc2)C1 (stereo not given)	10µM*	x	x	u	x	x
COc1ccc(-c2cc(=O)[nH][nH]2)cc1OC	u	15%	x	-20	12µM*	11%
COc1ccc(Cn2c(CCC(=O)Nc3cc(C)cc(C)c3)nc3cccnc32)cc1	x	-5%	x	14	x	x
CCOc1cc(C2C(C(=O)O)c3cc(OCC)c(OCC)cc3C(=O)N2C)ccc1O (stereo not given)	3%	-23%	12µM*	4	-7%	4%
CC(c1nccs1)N(C)C(=O)CCc1nnc(Cc2c[nH]c3ccccc23)o1 (stereo not given)	5%	-36%[57.1 µM]	-18%	7	164%	-1%
O=C(CSc1nncs1)Nc1nnc(-c2ccccc2)o1	30%	4%	12%	15	0%	0%
Cc1ccc(CNC(=O)C(C)n2ccc3cc(S(=O)(=O)N4CCCC4)ccc32)cc1 (stereo not given)	x	-1%	x	-28	x	x
Cc1cc(C(F)(F)F)c(C#N)c(SCC(=O)Nc2nc3ccccc3s2)n1	u	-3%	332%	-60*	227%	-10%
Cc1noc(C)c1C(=O)Nc1cccc(S(=O)(=O)N2CCOCC2)c1	14%	-2%	-26%	-6	14%	-4%
Cc1nnc(-c2ccccc2)nc1N1CCOCC1	1%	4%	62%	-3	13%	0%
O=C(N/N=C/c1ccccn1)c1ccc(N/N=C/c2ccccn2)cc1	14%	-3%	u	-17	u	-1%
Cc1ccc(-c2cccc(C3CC=CC4C3C(=O)N(Cc3ccccc3)C4c3ccc4ccccc4c3)c2)cc1 (stereo not given)	36%	-15%	u	7	u	-1%
CCOc1ccccc1N(CC(=O)NCCSCc1ccco1)S(=O)(=O)c1ccccc1	13µM*	40µM*	10%	-15	8.3µM*	3%
Cn1cccc1C(=O)NC(=O)COC(=O)c1ccc(S(C)(=O)=O)c([N+](=O)[O-])c1	u	x	x	x	x	-1%
CC(=O)C1=C(c2ccc(Br)cc2)C(=O)c2ccccc2C1=O	u	u	u	u	u	-97%
COc1ccc(OC)c(Nc2nc(NCc3ccco3)c3ccccc3n2)c1	11µM*	-12%	43%	u	u	-4%
COc1ccc(C(C(=O)NC2CCCCC2)N(C(=O)CCl)c2cccc(Cl)c2)cc1 (stereo not given)	1.6µM*	-18%	u	-99*	u	-7%
Cc1ccc2nc(NC(=O)C3CCN(S(=O)(=O)c4cccnc4)CC3)sc2c1	u	5%	66%	-35	x	3%
COc1cccc(C2C(C(=O)c3cccs3)=C(O)C(=O)N2CCN2CCOCC2)c1OC (stereo not given)	18%	0%	u	39	-8%	-1%
O=C(NCc1ccccc1F)C(=O)NCC(c1cccs1)S(=O)(=O)c1cccs1 (stereo not given)	x	u	x	-11	x	x
CCC(=O)O[C@@H]1CC(=O)O[C@H](C)CC=CC=C[C@@H](O)[C@H](C)C[C@H](CC=O)[C@H](O[C@H]2O[C@H](C)[C@@H](O[C@H]3C[C@@](C)(O)[C@@H](OC(=O)CC)[C@H](C)O3)[C@H](N(C)C)[C@H]2O)[C@H]1OC	x	25µM*	0.83µM*	x	u	-1%
COC(=O)c1cccc(N2C(=O)C[C@](Sc3ccc(OC)cc3)(C(=O)N3CCCC3)[C@H]2c2ccc(OC)cc2)c1	x	x	x	-14	x	x
CCCCCCC(=O)N(O)C1CC(=O)N(c2ccc(C)cc2)C1=O (stereo not given)	0%	0.56µM*	u	324	x	-48%
COC(=O)c1c(NC(NC(=O)c2ccccc2)(C(F)(F)F)C(F)(F)F)sc2c1CCN(C)C2	-17%	-4%	2.3µM*	-1	8.3µM*	-16%
SMILES	HCV inhibitor	Sm TGR block	Pf growth 96h	HCMV inh	Pf growth 48h	SARS PLP yeast
COCCNC(=S)N1CCC(NC(=O)c2ccco2)CC1	7%	-6%	83%	17	19%	0%
CC[C@]12c3[nH]c4ccc(OC)cc4c3CCN1C(=O)C(CC(=O)NCc1cccc(C(F)(F)F)c1)C[C@@H]2C(=O)N1CCN(C(=O)c2ccco2)CC1 (stereo not given in full)	u	x	x	44	x	-9%
CCCCN1CC(COCc2ccccc2)Oc2cccc(Oc3ccc(SC)c(C)c3)c2S1(=O)=O (stereo not given)	x	x	x	-80*	x	x
Nc1c(S(=O)(=O)c2cc(Cl)ccc2Cl)c2nc3ccccc3nc2n1CCN1CCOCC1	u	-7%	x	-16	13µM*	-9%
COc1ccc(S(=O)(=O)N2CCOCC2)cc1NC(=O)c1cc2c(s1)CCCC2	5%	-9%	0%	-69*	-6%	8%
CSCCC(NC(=O)c1ccc(Cl)c([N+](=O)[O-])c1)C(=O)N1CCN(C/C=C/c2ccccc2)CC1 (stereo not given)	u	-11%	u	8	u	1%
CCOC(=O)c1c(C)n(CC)c2c1cc(O)c1ccccc12	-1%	1%	6%	-21	-34%	1%
COc1ccccc1NC(=O)c1ccc(NC(=O)COC(=O)C(C)C)cc1	15%	32µM*	6.6µM*	-26	7.4µM*	-13%
O=S1(=O)C[C@H](N2CC[C@@H](O)C2)[C@@H](COCc2ccccc2)N1	x	x	x	3	x	x
O=C(O)c1cc2n(n1)C(C(F)(F)F)CC(C1CC1)N2 (stereo not given)	4%	8%	52%	u	2.1µM*	2%
O=c1[nH]c(=S)[nH]c2c1C(c1ccc(Cl)cc1)OC(C1CCCCC1)C2 (stereo not given)	x	x	x	-12	x	x
Cc1cnc(NC(=O)c2ccc3c(c2)OCCO3)s1	2%	-9%	78%	-80*	11%	1%
CC(=O)CCc1oc2ccc(C)cc2c1-c1ccccc1	-12%	0%	2%	53	-9%	-2%
COc1cccc(/C=C2\CCc3ccccc3C2=O)c1	-3%	1%	i	0	80%	-5%
O=C(c1ccccc1)c1c2c(cc3sc4ccccc4[n+]13)-c1cccc3cccc-2c13	u	-14%	0.47µM*	-103*	0.93µM*	-59%
Cc1cccnc1Nc1nc(-c2ccc(O)cc2O)cs1	-14%	3%	14%	40	137%	-35%
COc1ccc(NC(=O)c2cccc(Oc3ccc([N+](=O)[O-])cc3Cl)c2)cc1	u	0%	359%	-87*	-8%	-8%

Screening data as filed in PubChem BioAssay.
